A selection: hits, their analogues and other compounds. The true share with any hit is near 2.6%.
TAG inh = reduces triacylglycerol accumulation in H9c2 cells; Nile Red lipid (TAG) fluorescence; cells loaded with 200 µM oleic acid; inhibition, % at 12.5 µM; 230,000 compounds, 0.66% hits; AID 651582;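 active means pattern-corrected inhibition of lipid staining of at least 50% with the nuclear-stain viability signal not falling by more than 50%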;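 further: 0% = DMSO wells and 100% = triacsin C control wells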
Jurkat NFkB inh = inhibitors of the PMA/ionomycin-induced NF-kB reporter in Jurkat cells | 330,000 compounds, 0.53% hits | inhibition, % at 4 µM | PMA/ionomycin-induced NF-kB luciferase reporter, luminescence | AID 435003; in the data active means inhibition above about 50%
697 NFkB inh = lowers PMA/ionomycin-induced NF-kB signal in 697 B cells. 697 B-cell NF-kB luciferase reporter, 16 h. inhibition, % at 4 µM. 330,000 compounds, 0.33% hits. AID 435022; in the data active means inhibition above about 35%
H9c2 protect = modulators protecting cardiomyocytes from myocardial damage | H9c2 cardiomyocytes, H2O2 injury protection, ATPLite, 2 h | protection from H2O2 cell death, % at 20 µM | 360,000 compounds, 0.63% hits | AID 588492;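 active means compounds giving at least 50% protection of heart cells from peroxide-induced death in the single-dose screen, raw or plate-pattern-corrected value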;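 further: 0% = DMSO wells with peroxide and 100% = DMSO wells without peroxide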
NR2F2 inh = inhibitors of human COUP-TFII (NR2F2) | HEK293T NGFI-A luciferase reporter, luminescence | 370,000 compounds, 0.7% hits | inhibition, % at 8.6 µM | P24468 | AID 686940;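 active means inhibition above a per-plate cutoff, mean inhibition of test wells between control levels plus 3 SD, cut at about 38% in these data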;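 further: cells cotransfected with COUP-TFII expression vector driving the NGFI-A reporter; 0% = median of COUP-TF2 test wells and 100% = reporter-only cells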
Target sequence (P24468 whole entry, looked up): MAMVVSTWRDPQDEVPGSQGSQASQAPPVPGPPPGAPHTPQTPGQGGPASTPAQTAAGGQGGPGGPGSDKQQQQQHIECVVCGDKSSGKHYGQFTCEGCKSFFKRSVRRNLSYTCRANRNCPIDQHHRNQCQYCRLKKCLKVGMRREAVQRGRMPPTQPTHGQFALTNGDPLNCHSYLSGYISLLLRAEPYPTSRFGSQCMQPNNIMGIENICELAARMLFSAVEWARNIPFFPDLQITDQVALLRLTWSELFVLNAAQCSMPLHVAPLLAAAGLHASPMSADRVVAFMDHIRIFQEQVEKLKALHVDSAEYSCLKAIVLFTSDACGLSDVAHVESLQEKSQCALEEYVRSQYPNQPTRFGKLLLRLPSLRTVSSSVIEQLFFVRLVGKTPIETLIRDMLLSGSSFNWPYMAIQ
Gli-Sufu block = antagonists of Gli-Sufu signaling | inhibition, % at 5 µM | 340,000 compounds, 0.74% hits | AID 588413 | Sufu-KO-LIGHT fibroblasts, Gli luciferase reporter luminescence;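 active means inhibition above about 55%, limit read from the data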;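 further: 0% = DMSO-treated cells and 100% = wells with medium but no cells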
Jurkat NFkB conf = lowers PMA/ionomycin-induced NF-kB signal in Jurkat cells; shares compounds with Jurkat NFkB inh; Jurkat NF-kB luciferase, 16 h; inhibition, % at 4 µM; 2,700 compounds, 27% hits; AID 435020;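 active means inhibition reaching about 45% at 4 µM in either replicate, limit read from the data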;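 further: plate controls were PMA/ionomycin stimulated DMSO wells for no effect and unstimulated DMSO wells for full effect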
* marks the source's active call; other numbers are inactive results.

Screening Cc1noc(C)c1COc1ccc(C(=O)NNC(=O)c2ccccc2)cc1 returned TAG inh 12.1, Jurkat NFkB inh 63.4*, 697 NFkB inh -33.4, H9c2 protect -0.5, NR2F2 inh -7.6, Gli-Sufu block -7.7 and Jurkat NFkB conf 30.2.
O=C(Nc1cccc(C(F)(F)F)c1)c1ccc(-n2cncn2)nc1 was read as TAG inh 16.8, Jurkat NFkB inh 17.1, 697 NFkB inh 0.3, H9c2 protect -0.6, NR2F2 inh 8.4 and Gli-Sufu block 11.1.
For CCc1nc2ccccc2c(C(=O)OCC(=O)Nc2ccc(S(=O)(=O)N3CCOCC3)cc2)c1C the results were TAG inh 2.1, Jurkat NFkB inh -12.4, 697 NFkB inh -7.6, H9c2 protect -3.2, NR2F2 inh 14.2 and Gli-Sufu block 29.6.
For Fc1ccc(C2=Nn3c(nnc3C3CCCCC3)SC2)cc1 the results were NR2F2 inh -3.1.
Screening CC(C)(C)c1ccc(C(=O)NNc2cc(N3CCOCC3)nc(N3CCOCC3)n2)cc1 returned TAG inh 37.5, Jurkat NFkB inh -6.3, 697 NFkB inh 7.3, H9c2 protect -4.7, NR2F2 inh -8.0 and Gli-Sufu block 13.8.
Nc1nc2c(ncn2[C@@H]2O[C@H](C(=O)N[C@H](Cc3ccccc3)C(=O)NCCCc3ccccc3)[C@@H](O)[C@H]2O)c(=O)[nH]1 was read as NR2F2 inh -6.9.
CC(C)(C)c1cc(-c2ccccc2)no1 was read as TAG inh 8.3, Jurkat NFkB inh -3.7, 697 NFkB inh 3.5, H9c2 protect -5.3, NR2F2 inh -5.5 and Gli-Sufu block 3.3.
Screening c1cnc2ncc3sccc3c2c1 returned TAG inh 0.8, Jurkat NFkB inh 8.3, 697 NFkB inh 3.6, H9c2 protect 2.9, NR2F2 inh -3.9 and Gli-Sufu block -0.3.
`Fc1ccc(Nc2ncnc3sccc23)cc1` gave Jurkat NFkB inh -3.8, 697 NFkB inh 0.3, H9c2 protect -9.3, NR2F2 inh 6.7 and Gli-Sufu block -30.5.
Screening CCOC(=O)[C@@]12CCCC3=C1N(CCC3)C(=O)[C@H]2CC(=O)N1CCCC1 returned NR2F2 inh 5.9.
Screening CCCCN(C)c1c2c(nc3ncnn13)CCCC2 returned NR2F2 inh 5.0.
Screening O=c1[nH]c(=O)n(Cc2ccccc2)c2c1C(C(F)(F)F)(C(F)(F)F)N=C(c1ccco1)N2 returned TAG inh -7.6, Jurkat NFkB inh -0.2, 697 NFkB inh -2.7, H9c2 protect -1.8, NR2F2 inh -17.1 and Gli-Sufu block 16.1.
For COc1cc(NS(=O)(=O)c2ccc(OC)c(C)c2C)c(OC)cc1Cl the results were TAG inh 5.6, Jurkat NFkB inh 58.4*, 697 NFkB inh -44.3, H9c2 protect -20.5, NR2F2 inh 32.7, Gli-Sufu block 20.3 and Jurkat NFkB conf 50.9*.
`CCC(=NCCc1c(C)[nH]c2ccccc12)C1=C(O)CC(c2ccccc2)CC1=O` (stereo not drawn) gave Jurkat NFkB inh 49.0, 697 NFkB inh -17.9, H9c2 protect 3.3, NR2F2 inh 17.2 and Gli-Sufu block 2.2.
For O=C(Nc1ccccc1)OCCN1C(=O)CCC12CCC(c1ccccc1)CC2 (stereo not drawn) the results were NR2F2 inh -17.1.
Screening COc1ccc(N=C2C(=Nc3ccc(OC)cc3)N(c3ccc(N(C)C)cc3)C(=S)N2c2ccc(OC)cc2)cc1 returned Jurkat NFkB inh 70.4*, 697 NFkB inh 29.6, H9c2 protect 0.3, NR2F2 inh 6.6, Gli-Sufu block -14.8 and Jurkat NFkB conf -40.9.
Screening Cc1ccc(NC(=O)C2=C(c3ccccc3)S(=O)(=O)CCS2(=O)=O)cc1 returned TAG inh 91.5, Jurkat NFkB inh 62.6*, 697 NFkB inh -78.8, H9c2 protect -37.0, NR2F2 inh 19.8, Gli-Sufu block 22.6 and Jurkat NFkB conf 34.1.
`Cc1ccc(O)c(N/C=C/C(=O)c2ccc(F)cc2)c1` gave TAG inh 21.1, Jurkat NFkB inh 85.2*, 697 NFkB inh -50.2, H9c2 protect -17.1, NR2F2 inh -20.5, Gli-Sufu block 24.5 and Jurkat NFkB conf 13.6.
For CCCCCCN1CCS(=O)(=O)N(Cc2ccc(C)cc2)C(C(=O)OC)C1 (stereo not drawn) the results were NR2F2 inh -5.0.
Screening CCC(=O)Nc1cc(-c2nn(C)c(=O)c3ccccc23)ccc1N1CCCCC1 returned TAG inh 6.5, Jurkat NFkB inh 18.2, 697 NFkB inh 31.0, H9c2 protect 5.1, NR2F2 inh 1.9 and Gli-Sufu block 15.9.
For Cc1cc(C)nc(SC2=CS(=O)(=O)c3ccccc32)n1 the results were TAG inh -14.6, Jurkat NFkB inh 49.7, 697 NFkB inh 0.0, H9c2 protect -0.3, NR2F2 inh -6.2 and Gli-Sufu block 12.6.
